From the OligoGym collection

molecular target: ZNF836; test: pooled miR-30 sensor sort-seq; sequence = guide strand; settings: shRNA
Also: reference of the scale not given here.

| Sequence | sensor-assay potency score (higher = more potent) |
| --- | --- |
| TTGAACGCTGAGTATAGGCTTT | 0.0637 |
| TAACTTTGACTAAAGGACTTGC | 0.219 |
| TTTCTCTGTAGTATGTACCATC | -0.51 |
| TTCAGTTTGAAATTTCTGCAGT | 0.363 |
| TTTGTTTCCACTATGAACTGTC | 1.2 |
| TTTGTTTTCTACATCCTCTTGA | 0.866 |
| TAGGAGAACATCTAAAGGCTTT | 0.15 |
| TTGACTGAAGACCTTGTCGCAT | -0.213 |
| TAAGACTTGAAGACACTCTAAA | -0.52 |
| TTGTTTTAAGACTCTCTGCAGT | -0.237 |

molecular target: ZNFX1; test: as above; settings: shRNA

| Sequence | sensor-assay potency score (higher = more potent) |
| --- | --- |
| TAGACCTCTACTGCTATGCTAT | -0.477 |
| TTGTCCACAACATGGACCCTGA | -0.839 |
| TAATTTGCCAAACAGACTCGTT | -0.716 |
| TTCTCTGCTATCTTGTAGCGGG | -0.426 |
| TAACACACAACCAAGATGGGGA | 0.323 |
| TTGAATAATAGCCAGTTCCCTT | -1.02 |
| TACAACTGTAGCCAGAGCCTAT | -0.979 |
| TTCAATCTCTTCTAGCCGCTGT | 0.737 |
| TTGGTCTCTAGCTTCGTCGCTG | 0.295 |
| TTTGTCCACAACATGGACCCTG | -0.317 |
| TTTATTATGAGAGTTAGTCTGC | 0.368 |
| TTTCTCTTCTAAGACATGCATC | -0.81 |

molecular target: ZNRF2; test: as above; settings: shRNA

| Sequence | sensor-assay potency score (higher = more potent) |
| --- | --- |
| TTAAACACATTACAAGATGCAA | -0.454 |
| TAAACACATTACAAGATGCAAA | -1.15 |
| TTGTCAAGACAAGAAAACCTAT | -0.902 |
| TTATGATATATGCATAGACAAG | -1.91 |
| TTTATCAGTATTACCTATGTAG | 0.361 |
| TGCATAGACAAGGCAGTCGTGC | -0.863 |
| TTACTTCAAACCATTCATCTAT | 0.146 |
| TACTTCAAACCATTCATCTATG | -0.758 |
| ATAGACAAGGCAGTCGTGCTAT | 0.0716 |
| TCGTGCTATAGTATCTCCCTGC | 0.0677 |
| TTGTTAAACACATTACAAGATG | -1.34 |

molecular target: ZSCAN21; test: as above; settings: shRNA

| Sequence | sensor-assay potency score (higher = more potent) |
| --- | --- |
| TAGGAACTGATTCTCTACCTTT | 0.143 |
| TTTAAGAAGGTCTGAGCTCTGC | 0.0311 |
| TTAACTAGACTGGATACACGTC | -0.514 |
| TAAAACAACGACAACAACAGGA | 0.555 |
| TTCGTTACACTGATAAGGCTTC | 0.478 |
| TAGACTGGATACACGTCTGTTT | -0.362 |
| TTTCTCTTCTTTCTCCTCGACT | -0.944 |
